39 compounds from PubChem BioAssay AID651599 (National Center for Advancing Translational Sciences (NCATS), 2012) can be followed below.

The test addresses Tumor susceptibility gene 101 protein (Homo sapiens) (UniProt Q99816). The test can be described thus: qHTS Assay for Iinhibitors of HIV-1 Budding by Blocking the Interaction of PTAP/TSG101: Hit Validation in TR assay. The settings on record: Tsg101 binding domain + Texas Red-labeled PTAP peptide, fluorescence polarization, 20 min; series mostly up to 57.5 µM. The procedure, abridged: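 Fluorescence polarization: Tsg101 binding domain (10 uM final) with Texas Red-labelled PTAP peptide (50 nM final) in HEPES pH 7.5, 0.15 M NaCl, Tween 20, EDTA, TCEP; 20 min binding at room temperature after compound addition.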

Molecules are shown by their SMILES. Records with an inconclusive call do not appear. A call without a number means that no potency is given here. Active and inactive are the calls of the source. Calls come from the whole dose curve; as a rule, active = well fitted inhibition curve with a large enough effect; inconclusive = small, poorly fitted or top-dose-only effect; inactive = no such curve, though single readings can be large or run the other way.
Potency is the fitted concentration of half-maximal effect.

Tumor susceptibility gene 101 protein (Homo sapiens), sequence (Q99816 whole entry, looked up, the tested form may be a part): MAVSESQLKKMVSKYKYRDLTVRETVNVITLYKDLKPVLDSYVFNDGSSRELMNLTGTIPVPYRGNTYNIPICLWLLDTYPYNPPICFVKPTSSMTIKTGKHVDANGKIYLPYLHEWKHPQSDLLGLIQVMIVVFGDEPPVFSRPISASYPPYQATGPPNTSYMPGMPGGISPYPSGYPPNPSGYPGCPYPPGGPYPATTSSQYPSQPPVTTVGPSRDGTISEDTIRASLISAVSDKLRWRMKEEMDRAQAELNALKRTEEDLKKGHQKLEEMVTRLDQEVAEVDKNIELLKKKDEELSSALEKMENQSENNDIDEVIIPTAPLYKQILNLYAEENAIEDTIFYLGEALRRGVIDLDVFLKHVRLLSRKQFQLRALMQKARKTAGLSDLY

`Cc1cc(Nc2cccc(Cl)c2C)n2ncnc2n1`: the Potency result is “inactive”.
The value for `CCn1c(C)cc(C=C2C(=O)c3ccccc3C2=O)c1C` was “inactive”; that for `Oc1[nH]c2ccccc2c1N=Nc1ccccc1` was “inactive”.
The value for `O=C(NCc1ccccc1Br)c1cccc2c1C(=O)c1ccc(N3CCC(Cc4ccccc4)CC3)cc1S2(=O)=O` was “inactive”.
Consider `Oc1ccc2nnc3c(Br)cnn3c2c1`, for which the Potency entry is “inactive”.
The value for `O=C(NC1CCCC1)c1cccc2c1C(=O)c1ccc(N3CCCCC3)cc1S2(=O)=O` was “inactive”; that for `CCCCC(=O)NC1=NC(=O)C(C)(C)S1` was “inactive”; that for `O=[N+]([O-])c1ccc(-c2cn3nc(-c4ccccc4)c(-c4ccccc4)nc3n2)cc1` was “inactive”.
As for `O=C1Nc2ccc(F)cc2C12Nc1ccccc1-c1nnc(SCc3ccccc3F)nc1O2` (centres undefined), the Potency result is “inactive”.
The value for `CC(=O)N/N=C/c1cc(C(C)C)cc(/C=N/NC(C)=O)c1O` was “inactive”; that for `CC(=O)Nc1ccc(Nc2c3c4c(cccc4n(C)c2=O)C(=O)c2ccccc2-3)cc1` was “inactive”; that for `N=C1/C(=C/c2coc3ccccc3c2=O)C(=O)N=C2SC(c3ccco3)=NN12` was “inactive”.
With `C=C1CCN(c2ccc(C(=O)O)cc2[N+](=O)[O-])CC1`, the Potency result is “inactive”.
With `Cn1c(=O)c(N)c2c3c(c(Br)ccc31)C(=O)c1ccccc1-2` the figure was 18.3 µM (active); with `CC(C)(C)N=Cc1c(O)ccc2oc3c(c12)CCCC3`, “inactive”; with `O=C(NCC1CCCO1)c1cccc2c1C(=O)c1ccc(N3CCC(Cc4ccccc4)CC3)cc1S2(=O)=O` (centres undefined), “inactive”.
The value for `COC(=O)c1cc2c(N)c(C(=O)c3ccc(Cl)cc3)sc2nc1C(OC)OC` was “inactive”; that for `Cc1ccc(C2C=C(c3ccc(Cl)cc3)Nc3nc(NS(=O)(=O)c4ccccc4)nn32)cc1` (centres undefined) was “inactive”.
The value for `CC[C@H](C)/C=C(C)/C=C/C1=CC2=CC(=O)[C@]3(C)OC(=O)[C@@H](C(C)=O)[C@@H]3C2=CO1` was “inactive”; that for `CC(=O)c1ccc2c(c1)c(C#N)c1ccccc1[n+]2[O-]` was “inactive”.
As to `COc1ccc(OC)c2cc3ccccc3cc12`, the Potency entry was “inactive”.
On to `CCN(C(=O)c1sc2nc3n(c(=O)c2c1C)CCCC3)c1ccccc1F`, for which the Potency result was “inactive”.
As to `COC(=O)c1cc(N2CCN(C)CC2)nc2ccccc12`, the Potency entry was “inactive”.
The value for `O=c1c(/C=C(\O)c2ccccc2)nc2ccccc2n1-c1ccccc1` was “inactive”; that for `COc1ccccc1N1C(=O)c2cccc3c(N(C)CCO)ccc(c23)C1=O` was “inactive”.
With `Cn1cc(/C=C2\SC(=S)N(NC(=O)c3ccccc3Cl)C2=O)c2ccccc21` the entry was “inactive”.
In the case of `O=C(OCCN1C(=O)c2cccc3c(N4CCOCC4)ccc(c23)C1=O)c1cccc(Cl)c1`, the Potency entry is “inactive”.
With `CCC1CCCCN1C(=O)c1cc2cc(Br)ccc2oc1=O` (centres undefined) the entry was “inactive”.
Consider `COc1ccc(C2=CC(c3ccco3)n3ncnc3N2)cc1` (centres undefined), for which the Potency entry is “inactive”.
As for `O=Cc1nccc2ccccc12`, the Potency result is “inactive”.
With `CCOc1ccc(S(=O)(=O)N2CCc3cc(OC)c(OC)cc3C2)cc1` the entry was “inactive”.
With `COc1ncnc2c1N=C1CC(C)(C)CC(N)=C1S2` the entry was “inactive”; with `CN(C)c1ccc(/C=C(\C#N)C(=O)Nc2nc3c(s2)CCN(Cc2ccccc2)C3)cc1`, “inactive”.
The value for `CCCCNC(=O)C(C#N)c1nc2ccccc2nc1N1CCN(Cc2ccc3c(c2)OCO3)CC1` (centres undefined) was “inactive”.
`CNc1c2cccc(C)c2nc2c(C(=O)NCCN(C)C)cccc12`: the Potency result is “inactive”.
As for `O=c1nc2c(O)cccn2c2c1c(=O)[nH]c1ccccc12`, the Potency result is “inactive”.
With `O=C(NC1CC1)c1cccc2c1C(=O)c1ccc(N3CCC(Cc4ccccc4)CC3)cc1S2(=O)=O` the entry was “inactive”; with `O=[N+]([O-])c1cc(Cl)cc(/C=N/n2cnnc2)c1O`, “inactive”.
As to `Cc1ccccc1-c1ccc(/C=C2/SC(N3CCOCC3)=NC2=O)o1`, the Potency entry was “inactive”.
